{"source": "PubChem BioAssay AID686970", "about": "(National Center for Advancing Translational Sciences (NCATS), 2013)", "note": "The campaign covered roughly 360,000 compounds. About 6,000 (1.7%) were called active. Where a call stands in place of a potency, no number is given. Roughly 8% stayed inconclusive and do not appear here. This is one part of a sample in which actives are shown more often than they occur. Calls follow the shape of the dose curve; as a rule, active = well fitted cell-killing curve with a large enough effect; inconclusive = small, poorly fitted or top-dose-only effect, or effect the other way; inactive = flat fitted curve, though single readings scatter. Potency is read from the fitted curve at half-maximal effect.", "data": [{"experiment": "qHTS for induction of synthetic lethality in tumor cells producing 2HG: qHTS for the HT-1080-NT fibrosarcoma cell line;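 also: NT is the 2HG producing partner of a matched IDH1 knockdown line; nearly all actives have a fitted effect of over 55% in size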", "conditions": "HT-1080-NT fibrosarcoma viability, CellTiter-Glo ATP luminescence, 48 h; series mostly up to 46.1 µM", "how_it_was_run": "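Compounds were tested in concentration-response format on HT-1080-NT cells for 48 hours at 37 degrees C. Cell viability came from CellTiter-Glo luminescence; curves were classified by r2, response magnitude and activity.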", "values": [{"smiles": "Cc1ccc(OCC(=O)Nc2ccc(N3CCN(C(=O)c4ccco4)CC3)cc2)c(C)c1", "Potency": "inactive"}, {"smiles": "Cc1ccc(-c2cc(=O)c3ccc(F)cc3[nH]2)cc1", "Potency": "inactive"}, {"smiles": "O=C(Nc1ccc(Cl)cc1)c1csc([C@H]2C[C@H](O)[C@@H](CO)O2)n1", "Potency": "inactive"}, {"smiles": "Cc1nnc(OCC(=O)NCCC2=CCCCC2)c2ccccc12", "Potency": "inactive"}, {"smiles": "Cc1ccccc1C(OCC(O)CN1CCCCC1CCO)c1ccccc1", "note": "(stereo not given)", "Potency": "inactive"}, {"smiles": "NC(=O)CSc1nnc(-c2cccc(S(=O)(=O)N3CCOCC3)c2)o1", "Potency": "inactive"}, {"smiles": "O=C(Nc1ccc(Cl)cc1)Nc1nnc(/C=C/c2ccccc2)s1", "Potency": "inactive"}, {"smiles": "Cc1cc(C)cc(NS(=O)(=O)c2ccc(Oc3ncc(C(F)(F)F)cc3Cl)cc2)c1", "Potency": "23.1 µM (active)"}, {"smiles": "CCOc1ccc(C2C(C(=O)NC)=C(C)Nc3nc4ccccc4n32)cc1OC", "note": "(stereo not given)", "Potency": "inactive"}, {"smiles": "CC1(C(=O)NCc2ccc3c(c2)OCO3)CCN1C(=O)Cc1cccc2ccccc12", "note": "(stereo not given)", "Potency": "inactive"}, {"smiles": "Cc1ccc(NC(=S)N(CCCN2CCC(C)CC2)Cc2ccco2)cc1", "Potency": "inactive"}, {"smiles": "C[C@@H]1CN([C@H](C)CO)C(=O)c2cc(Br)cnc2O[C@@H]1CN(C)Cc1cncnc1", "Potency": "inactive"}, {"smiles": "CC(=O)Nc1ccc(CNc2nc(NCCN(C)C)nc3cc(-c4ccccc4)sc23)cc1", "Potency": "11.6 µM (active)"}, {"smiles": "CC1=C(C(=O)N(C(C)C)C(C)C)CC(CC(=O)NCC2CCCCC2)C(=O)N1Cc1ccccc1", "note": "(stereo not given)", "Potency": "inactive"}, {"smiles": "Cc1nc(/N=C(\\N)NC(=O)NC2CCCCC2)nc2ccccc12", "Potency": "23.1 µM (active)"}, {"smiles": "FC(F)(F)Oc1ccccc1C(c1nnnn1C1CCCCC1)N1CCN(C/C=C/c2ccccc2)CC1", "note": "(stereo not given)", "Potency": "inactive"}, {"smiles": "CC1(C(=O)Nc2ccc3c(c2)OCCO3)CN(S(C)(=O)=O)CC(=O)N1Cc1cccc(F)c1", "note": "(stereo not given)", "Potency": "inactive"}, {"smiles": "Cc1onc(-c2c(Cl)cccc2Cl)c1C(=O)c1c[nH]c(C(=O)NC2CC2)c1", "Potency": "inactive"}, {"smiles": "Cn1nc(N)c2ncc(C(Cl)(Cl)Cl)nc21", "Potency": "inactive"}, {"smiles": "Cc1ccc(CNC(=O)Nc2nnc([C@H]3C[C@H](O)[C@@H](CO)O3)s2)cc1", "Potency": "inactive"}, {"smiles": "COc1ccc(/C=C2/CCCc3ccccc3C2=O)cc1", "Potency": "8.2 µM (active)"}, {"smiles": "CC1(C(=O)NS(=O)(=O)c2ccc(C#N)cc2)CCN1C(=O)c1ccc(C2CCCCC2)cc1", "note": "(stereo not given)", "Potency": "inactive"}, {"smiles": "CC(C)OC(=O)c1ccc(NCc2cc(O)ccc2O)cc1Cl", "Potency": "20.6 µM (active)"}, {"smiles": "CCC(Oc1ccccc1)C(=O)OCC(=O)Nc1c(C)nn(-c2ccccc2)c1C", "note": "(stereo not given)", "Potency": "inactive"}, {"smiles": "COc1ccccc1NC(=O)/C=C/C(N)=O", "Potency": "8.91 µM (active)"}, {"smiles": "C#CCNC(=O)C[C@@H]1C[C@@]2(C(=O)OCC)CCCC=C2N(Cc2ccco2)C1=O", "Potency": "inactive"}, {"smiles": "CCCCc1ccc(S(=O)(=O)NC(=O)C2(C)CCN2C(=O)c2c(C)noc2C)cc1", "note": "(stereo not given)", "Potency": "inactive"}, {"smiles": "CCc1nc2c(OCC(=O)C(C)(C)C)cccn2c1N(C)C(=O)c1ccccc1F", "Potency": "inactive"}, {"smiles": "COc1ccc(CC(N)c2csc(NC(=O)NC(c3ccccc3)c3ccccc3)n2)cc1", "note": "(stereo not given)", "Potency": "23.1 µM (active)"}, {"smiles": "CN(/N=C/c1ccccc1)C(=S)c1ccccc1", "Potency": "inactive"}, {"smiles": "CC1(C)OC(=O)C2=C(C[C@@H](C3CCCC3)O[C@@H]2c2ccc(Cl)cc2)O1", "Potency": "inactive"}, {"smiles": "Cc1cccc(NC(=O)CSc2nc3[nH]ncc3c(=O)[nH]2)c1", "Potency": "inactive"}, {"smiles": "C#CCOCCOCCOCCNc1nc(N2CCN(C(=O)CCCCCCCCCCNC(=O)[C@H]([C@@H](C)CC)n3cc(CCCCN=C(N)N)nn3)CC2)nc(N2CCN(C(=O)CCCCCCCCCCNC(=O)[C@H](CO)n3cc(CCCSC)nn3)CC2)n1", "Potency": "23.1 µM (active)"}, {"smiles": "O=C(NCC1CCN(Cc2ccccc2Cl)CC1)Nc1cccc(Cl)c1", "Potency": "inactive"}, {"smiles": "CCc1ccc(C(CNc2nc(C(F)(F)F)nc3ccccc23)N(C)C)cc1", "note": "(stereo not given)", "Potency": "23.1 µM (active)"}, {"smiles": "COc1ccc(-c2nn(-c3ccccc3)cc2C(=O)Nc2nccs2)cc1OC", "Potency": "inactive"}, {"smiles": "CC1(C)CCc2cc(S(=O)(=O)N3CCN(c4nc(-c5cccs5)nc5ccccc45)CC3)ccc2O1", "Potency": "inactive"}, {"smiles": "Cc1ccc(-n2c(SCC(=O)NCCC3=CCCCC3)nc3n[nH]c(C)c3c2=N)cc1Cl", "Potency": "23.1 µM (active)"}, {"smiles": "CC1=NN(c2ccc(Cl)c(C(=O)O)c2)C(=O)/C1=C/c1ccc(-c2ccccc2[N+](=O)[O-])o1", "Potency": "inactive"}, {"smiles": "COc1ccc(CC(=O)NC2CCSc3ccccc32)cc1OC", "note": "(stereo not given)", "Potency": "inactive"}, {"smiles": "CC1C(=O)N(Cc2cn(CC3CCCCC3)nn2)CCS(=O)(=O)N1Cc1ccc(-c2cccc(N(C)C)c2)cc1", "note": "(stereo not given)", "Potency": "inactive"}, {"smiles": "COC(=O)[C@]12CCCCC=C1N(Cc1ccccc1)C(=O)[C@H](CC(=O)NCc1ccc(C)o1)C2", "Potency": "inactive"}, {"smiles": "COc1ccc(C=C2CCC3C(CCCC34OCCO4)C2=O)cc1", "note": "(stereo not given)", "Potency": "inactive"}, {"smiles": "Nc1ncnc2c1ncn2[C@@H]1O[C@H](C(=O)N2CCSC2)[C@@H](O)[C@H]1O", "Potency": "inactive"}, {"smiles": "O=C(Nc1nnc(S(=O)(=O)N2CCOCC2)s1)c1cccc(Br)c1", "Potency": "inactive"}, {"smiles": "CN1CCN(C(=O)c2ccc(NC(=O)c3ccc(Br)o3)cc2)CC1", "Potency": "inactive"}, {"smiles": "C/C(=N\\NC(=O)Cc1ccc(Cl)cc1)c1ccccn1", "Potency": "1.78 µM (active)"}, {"smiles": "CCC(C)CN1C(=O)CSCC1(C)C(=O)NCc1ccccc1", "note": "(stereo not given)", "Potency": "inactive"}, {"smiles": "O=C(O)CSc1c2c(nc3cc(C(=O)Nc4cccc(C(F)(F)F)c4)ccc13)CCCC2", "Potency": "inactive"}, {"smiles": "Cc1ccc([C@@H]2CC(=O)[C@@H]3CN(S(=O)(=O)c4ccc(C)cc4)[C@H](c4ccccc4F)C[C@@H]3N2S(=O)(=O)c2ccc(Cl)cc2)cc1", "Potency": "inactive"}, {"smiles": "CCc1nc2c(OCc3ccccc3)cccn2c1N(C)C(=O)c1ccco1", "Potency": "inactive"}, {"smiles": "Nc1[nH]c(C(=O)c2ccccc2)c(-c2ccc(Br)cc2)c1C(=O)NC1CC1", "Potency": "inactive"}, {"smiles": "COc1cc(C(=O)N2CCOC23CCN(Cc2ccccc2)CC3)cc(OC)c1OC", "Potency": "inactive"}, {"smiles": "CSc1ccc(CN2CCC2(C)C(=O)NCc2ccccc2Br)cc1", "note": "(stereo not given)", "Potency": "inactive"}, {"smiles": "O=C(COc1ccc(S(=O)(=O)Nc2cccc(C(F)(F)F)c2)cc1)N1CCOCC1", "Potency": "inactive"}, {"smiles": "COc1ccc(Cn2c(=O)[nH]c3cc(C(=O)N4CCN(C(=O)c5ccco5)CC4)ccc3c2=O)cc1", "Potency": "inactive"}, {"smiles": "O=C(NOCc1ccccc1)c1cccc([N+](=O)[O-])c1", "Potency": "inactive"}, {"smiles": "CCCCCCCCn1c2c(c(=N)c3c1CCC3)CCCC2", "Potency": "16.4 µM (active)"}, {"smiles": "COc1ccc(S(=O)(=O)/N=C2\\C=C(NS(=O)(=O)c3ccccc3)C(=O)c3ccccc32)cc1", "Potency": "18.4 µM (active)"}, {"smiles": "Cn1c(CC(=O)NNC(=O)c2ccccc2F)nc2ccccc21", "Potency": "inactive"}]}]}
